Molecules are shown by their SMILES. Among all 39,000 compounds or so, about 3,300 (8.5%) were called active. The list comes from a sample in which actives are over-represented; it also holds similar structures and randomly drawn compounds.

This passage reports cytotoxicity call results from the antibiotic and cytotoxicity screens of Wong et al. (2023).

The test system of the assay is HepG2. The experiment in a line: cytotoxicity call (relative viability < 0.9). Particulars: 10 µM.
In the case of `COc1ccc(C(=O)CC(=O)c2ccc(C(C)(C)C)cc2)cc1`, the cytotoxicity call is “inactive”.

Turning to `COc1ccc(NC(=O)Nc2ccc3c(c2)CC(=O)N([C@@H](C)CO)C[C@H](C)[C@@H](CN(C)Cc2ccc(C(=O)Nc4ccccc4N)cc2)O3)cc1`, the cytotoxicity call was “inactive”.

`C[C@H]1CN([C@@H](C)CO)C(=O)c2cccc(NS(=O)(=O)c3cccs3)c2O[C@H]1CN(C)S(C)(=O)=O`: the cytotoxicity call is “inactive”.

Consider `C[C@H](CO)N1C[C@H](C)[C@@H](CN(C)S(=O)(=O)c2ccccc2F)Oc2ncc(Br)cc2C1=O`, for which the cytotoxicity call is “inactive”.

Consider `N=C(N)NCCNS(=O)(=O)c1cccc2cnccc12`, for which the cytotoxicity call is “active”.

`Cn1c(=O)c2c(nc(N3CCCCC3)n2CCN)n(C)c1=O`: the cytotoxicity call is “inactive”.

With `O=C1C[C@]2(c3ccc([N+](=O)[O-])cc3)C(=O)N(CC(F)(F)F)c3cc(CO)ccc3[C@H]2N1CC12CC3CC(CC(C3)C1)C2`, the cytotoxicity call is “inactive”.

For the compound `C[C@@H]1CN([C@H](C)CO)S(=O)(=O)c2ccc(C3=CCCCC3)cc2O[C@H]1CN(C)Cc1cncnc1`, the cytotoxicity call was “inactive”.

As to `CCC(=C(CC)c1ccc(O)cc1)c1ccc(O)cc1`, the cytotoxicity call was “active”.

On to `C[C@@H]1CCCCO[C@H](CN(C)S(=O)(=O)c2ccc(F)cc2)[C@@H](C)CN([C@H](C)CO)C(=O)c2cc(NS(C)(=O)=O)ccc2O1`, for which the cytotoxicity call is “inactive”.

For `CCCN(CCC)C(=O)C(CCC(=O)O)NC(=O)c1ccccc1` (centres undefined), the cytotoxicity call was “inactive”.

Consider `C[C@H]1CN([C@@H](C)CO)C(=O)c2cccc(NC(=O)c3ccc(-c4nccs4)cc3)c2O[C@H]1CN(C)C(=O)Nc1cccc2ccccc12`, for which the cytotoxicity call is “inactive”.

On to `C[C@H]1CN([C@@H](C)CO)C(=O)c2cc(NC(=O)Cc3cn(C)c4ccccc34)ccc2O[C@@H]1CN(C)Cc1ccc(Oc2ccccc2)cc1`, for which the cytotoxicity call is “active”.

As to `C[C@@H]1CN([C@H](C)CO)C(=O)c2cc(NS(=O)(=O)c3ccccc3)ccc2O[C@@H](C)CCCCO[C@@H]1CN(C)C(=O)NC1CCCCC1`, the cytotoxicity call was “inactive”.

For `COc1ccc2c3c(n(c2c1)C)[C@H](CO)N(C[C@]13CCN(CC1)C(=O)c1ccccc1F)C(=O)Nc1ccccc1F`, the cytotoxicity call was “inactive”.

As to `C[C@H]1CN([C@@H](C)CO)S(=O)(=O)c2ccc(-c3cncnc3)cc2O[C@H]1CN(C)C(=O)c1cccc(F)c1`, the cytotoxicity call was “inactive”.

As for `C[C@H]1CN([C@@H](C)CO)C(=O)c2cccc(NC(=O)c3cnccn3)c2O[C@@H]1CN(C)S(=O)(=O)c1ccc(Cl)cc1`, the cytotoxicity call was “inactive”.

Regarding `O=C(CN1CCNCC1)c1ccc(F)cc1`, the cytotoxicity call is “inactive”.

As to `C[C@@H]1CN([C@@H](C)CO)S(=O)(=O)c2ccc(C#CCN(C)C)cc2O[C@H]1CN(C)Cc1ccc(F)cc1`, the cytotoxicity call is “inactive”.

As for `COc1ccc2c3c(n(c2c1)C)[C@@H](CO)N(C[C@]13CCN(CC1)C(=O)c1ccccc1F)C(=O)Nc1ccc(cc1)F`, the cytotoxicity call is “inactive”.

Consider `CCN(CC)CCNc1ccc(COc2cccc(/C=C(C)/C=C/C(=O)NO)c2)c2sc3ccccc3c(=O)c12`, for which the cytotoxicity call was “inactive”.

As for `C[C@H](CO)N1C[C@H](C)[C@H](CN(C)Cc2ccc(C(F)(F)F)cc2)Oc2ccc(NC(=O)Nc3ccc4c(c3)OCO4)cc2CC1=O`, the cytotoxicity call was “inactive”.

As to `Cc1ccc(S(=O)(=O)N(C)C[C@@H]2OCCCC[C@H](C)Oc3ccc(NC(=O)NC4CCCCC4)cc3C(=O)N([C@@H](C)CO)C[C@H]2C)cc1`, the cytotoxicity call is “active”.

For `CC(C)NC(=O)N(C)C[C@H]1Oc2ccc(NS(=O)(=O)c3cccs3)cc2C(=O)N([C@H](C)CO)C[C@@H]1C`, the cytotoxicity call was “inactive”.

With `CC(C)(C)c1cc(CN)n[nH]1`, the cytotoxicity call was “inactive”.

Take `C[C@@H]1CN([C@@H](C)CO)C(=O)c2cc(NC(=O)Nc3ccc(C(F)(F)F)cc3)ccc2O[C@@H](C)CCCCO[C@@H]1CN(C)C`: the cytotoxicity call is “inactive”.

For `O=C(NCCNS(=O)(=O)c1cccc2nonc12)[C@H]1COc2ccccc2O1`, the cytotoxicity call was “inactive”.

Take `C[C@@H]1CN([C@H](C)CO)C(=O)Cc2cc(NC(=O)Nc3cccc4ccccc34)ccc2O[C@H]1CN(C)C(=O)Nc1ccc(F)cc1`: the cytotoxicity call is “inactive”.

For `C[C@@H]1CN([C@@H](C)CO)C(=O)c2cc(NC(=O)Nc3ccccc3)ccc2O[C@H]1CN(C)Cc1ccc(-c2ccccc2)cc1`, the cytotoxicity call was “active”.

Consider `C[C@@H]1CN([C@@H](C)CO)C(=O)c2cc(NC(=O)CCC(F)(F)F)ccc2O[C@@H]1CN(C)Cc1ccc(-c2ccccc2)cc1`, for which the cytotoxicity call is “inactive”.

Regarding `CC(C)CC#Cc1ccc2c(c1)O[C@@H](CN(C)Cc1cncnc1)[C@@H](C)CN([C@H](C)CO)S2(=O)=O`, the cytotoxicity call is “inactive”.

Regarding `CCC[C@@H](O)C#Cc1cnc2c(c1)C(=O)N([C@H](C)CO)C[C@H](C)[C@H](CN(C)S(=O)(=O)c1cccs1)O2`, the cytotoxicity call is “inactive”.

For `CC(C)NC(=N)NC(=N)Nc1ccc(Cl)cc1.Cl`, the cytotoxicity call was “active”.

On to `CN1CCN(C(=O)Cn2cc(-c3ccc(C(=O)NO)cc3)nn2)CC1`, for which the cytotoxicity call was “inactive”.

Consider `CN(C)c1ccsc1C(=O)NN`, for which the cytotoxicity call was “inactive”.

For the compound `C[C@@H]1CCCCO[C@H](CN(C)S(=O)(=O)c2ccc(Cl)cc2)[C@@H](C)CN([C@@H](C)CO)C(=O)c2cc(NC(=O)C3CCCCC3)ccc2O1`, the cytotoxicity call was “inactive”.

Take `COc1ccc([C@H]([C@H](Cc2ccccc2)OC(C)=O)N(CC#C[C@@H](O[Si](c2ccccc2)(c2ccccc2)C(C)(C)C)c2ccccc2)[C@@H](Cc2ccccc2)C(OC)OC)cc1`: the cytotoxicity call is “inactive”.

`O=C(O)COc1nn(Cc2ccccc2)c2ccccc12`: the cytotoxicity call was “inactive”.

As for `C[C@@H]1CN([C@@H](C)CO)C(=O)c2cc(NC(=O)c3ccncc3)ccc2O[C@@H](C)CCCCO[C@@H]1CN(C)C(=O)NC1CCCCC1`, the cytotoxicity call was “active”.
